Data reported in PubChem BioAssay (NCI).
About 83,000 compounds went through this panel and 20% of them were active in at least one assay; those are over-represented in the sample as a whole.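 Each cell line was grown in a 96-well plate and treated with one concentration of compound for 48 hours. Values below 10 were considered active.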 A number with no mark means an inactive call. The source made the active and inactive calls.

Test system: SK-MEL-5 melanoma
Experiment: NCI-60 one-dose screen, 48 h (100 = growth as untreated, 0 = no growth, -100 = all killed)
Conditions: 10 µM unless noted

Structure (SMILES)	growth
CCc1ccc(OCc2ccccc2C(=O)Nc2ccc3nc(C)cc(N)c3c2)cc1	-90.5% (active)
Nc1cccc(C(=O)Nc2ccc3c(O)c(N=Nc4ccc(N=Nc5ccc(S(=O)(=O)O)cc5)cc4)c(S(=O)(=O)O)cc3c2)c1	104%
COc1cc(NCC(=O)Nc2cc(Nc3cccc(C(F)(F)F)c3)ncn2)c(Cl)c(OC)c1Cl	95.2%
CC1CCCN(CCCCCOc2ccc3oc4ccccc4c(=O)c3c2)C1 (centres undefined)	-59.2% (active)
CCCn1c(N)c(C(N)=O)sc1=S	111%
CCOC(=O)c1sc(/N=C2\NC(=O)/C(=C/c3ccc(N4CCN(C)CC4)cc3)S2)nc1C	98%
CN(C)C1=NCCN1	103%
CCOC(=O)c1ccc(Nc2ncnc3ccc(NC(=O)c4ccccc4)cc23)cc1	84.6%
N#CC1C(c2ccc(Cl)cc2)=Nc2c(c(-c3ccccc3)nn2-c2ccccc2)C12C(=O)Nc1ccc(Cl)cc12 (centres undefined)	46.5%
C#C[C@@]1(O)[C@@H](CO)O[C@@H](n2ccc3c(N)ncnc32)[C@@H]1O	-52.7% (active)
CN(C)CCCn1c2c(c3cc(-c4cccc(S(N)(=O)=O)c4)ccc3c1=O)C(=O)c1ccccc1-2	85.3%
C=C1C(=O)O[C@H]2[C@H]1CC/C(COC(=O)/C=C/c1cccnc1)=C\CC[C@@]1(C)O[C@@H]21	68.2%
C#C[C@@]1(O)[C@@H](CO)O[C@@H](n2cc(Cl)c3c(N)ncnc32)[C@@H]1O	-61% (active)
CCOc1ccc(C2N(c3cc(OC)c(OC)c(OC)c3)C(=O)C2(F)F)cc1 (centres undefined)	6.76% (active)
O=C1C(Cl)=C(NCCCN(CCCNC2=C(Cl)C(=O)c3ccccc3C2=O)C2=C(Cl)C(=O)c3ccccc3C2=O)C(=O)c2ccccc21	-59.1% (active)
COc1ccc(-c2nc(C#N)c(NCC(c3ccc(Cl)cc3)N3CCCCC3)o2)cc1 (centres undefined)	93.2%
Cc1nc2sc(C(=O)Nc3ccccc3)c(N)c2cc1C(C)O (centres undefined)	26.5%

Structure (SMILES)	growth
O=C1CCC23OC(c4ccccc4N12)C(O)C(O)C3O (centres undefined)	111%
C=C1C(=O)O[C@H]2[C@H]1CC/C(COC(=O)CCCCC(=O)OC/C1=C/CC[C@@]3(C)O[C@H]3[C@H]3OC(=O)C(=C)[C@@H]3CC1)=C\CC[C@@]1(C)O[C@@H]21	77.9%
CC[C@]12C=CCN3CC[C@@]4(c5cc(NC(=O)CCC(=O)O[C@H]6CC[C@H]7[C@@H]8CC[C@H]9CC(=O)CC[C@]9(C)[C@H]8CC[C@]67C)c(OC)cc5N(C)[C@H]4[C@@](O)(C(=O)OC)[C@@H]1OC(C)=O)[C@@H]32	54.4%
N#CC(C#N)=C1NC(c2ccccc2)=C(c2ccccc2)C(c2ccccc2Cl)=C1C#N	105%
CCCCCCCCCCCCCC1=NCC[N+]1(CCO)Cc1ccccc1 (centres undefined)	-73.6% (active)
Cc1cc(C)n(-c2nc(-c3cccs3)c(C#N)c(=O)[nH]2)n1	102%
COc1ccc(C2C(c3ccccc3)C(=O)N2c2cc(OC)c(OC)c(OC)c2)cc1I (centres undefined)	-41% (active)
CC(C)(C)c1ccc2oc(=O)n(SC(Cl)(Cl)Cl)c2c1	107%
CCOC(=O)c1c(C)nc2c(c1N)/C(=C/c1ccccn1)C(=O)N2Cc1ccccc1	41.2%
O=C(Nc1cccc(-c2cccc(F)c2)c1)C1CCN(Cc2cccc3cccnc23)CC1	35.2%
COc1ccc(C(C)c2cc(OC)c(OC)c(OC)c2)cc1 (centres undefined)	-31.5% (active)
Cc1ccc(SC2c3ccc(C)cc3Oc3nc(N)c(C#N)c(N)c32)cc1 (centres undefined)	63.8%
COC(=O)/C=C/c1cc(OC)c2c(c1)[C@@H](C(=O)OC)[C@H](c1ccc(OC)c(OC)c1)O2	9.73% (active)
C#CCN(CCCOc1ccc(Cl)cc1Cl)CCCSC(=O)CCCCCN1/C(=C\C=C2/CCCC(/C=C/C3=[N+](CCCCCC(=O)[O-])c4ccccc4C3(C)C)=C2Cl)C(C)(C)c2ccccc21	-25.7% (active)
O=C1NCc2ccc3c(-c4cccc(Cl)c4)c[nH]c3c21	31.2%
O=C(/C(=C\c1c(-c2ccccc2)[nH]c2ccccc12)S(=O)(=O)c1ccccc1)c1ccccc1	47.7%
N#Cc1c(-c2ccc(F)cc2)nc(N=Nc2c(O)[nH]c3ccccc23)nc1N1CCOCC1	64.7%
